From the OligoGym collection
Note: reference of the scale not given here.

What follows are sequences tested against INF2 (assay: pooled miR-30 sensor sort-seq; sequence = guide strand). Conditions: shRNA.
TTTCAATCTCGTGCTTCTCGGG was tested, and the sensor-assay potency score (higher = more potent) was -0.468. Work on TTGAGGTTCAGGCTCTTCTTGG yielded a sensor-assay potency score (higher = more potent) of -1.01. TTCAGCAATGTGCTGATCTTGA gave a sensor-assay potency score (higher = more potent) of -0.209. For TTTTGATTAAACCTTGCTGGGC, the sensor-assay potency score (higher = more potent) was -0.764. TTGCATTTTGATTAAACCTTGC was tested, and the sensor-assay potency score (higher = more potent) was -0.249. Sequence TTTCAGGATGCTCTCACTCTGG has a sensor-assay potency score (higher = more potent) of -0.623. TGTTGTAGCATCAAGGCCGGGC was tested, and the sensor-assay potency score (higher = more potent) was -0.171.

Each sequence was assayed against INO80B in the same assay as above. Conditions: shRNA.
TTCTTGTGCACTCCATGGCCAT showed a sensor-assay potency score (higher = more potent) of -1.62. Sequence ATTACTGTCTTCATCCAGCCAG has a sensor-assay potency score (higher = more potent) of -0.0733. TTACTGTCTTCATCCAGCCAGG gave a sensor-assay potency score (higher = more potent) of -0.737. TTGTGTTTCTTCTTGTGCTTCT gave a sensor-assay potency score (higher = more potent) of 0.567. Sequence TTATCCACAACCATAAGGGGAG has a sensor-assay potency score (higher = more potent) of -0.805. TCTGGGATCACAGTGAAGGTAG gave a sensor-assay potency score (higher = more potent) of 0.138. For TTTGAGTTTGAGCTGAGGCTTG, the sensor-assay potency score (higher = more potent) was -0.36. Sequence TTTTCTTGTGCACTCCATGGCC has a sensor-assay potency score (higher = more potent) of -0.4. TTCCTGATGGTGTTTCTTCTTG was tested, and the sensor-assay potency score (higher = more potent) was -0.564. TTGAGTTTGAGCTGAGGCTTGG was tested, and the sensor-assay potency score (higher = more potent) was -0.366. In the case of TAACCCTCCTGATAGGTCCCGA, the sensor-assay potency score (higher = more potent) is reported as -0.336. For ATTATCCACAACCATAAGGGGA, the sensor-assay potency score (higher = more potent) was -1.17.

What follows are sequences tested against INO80C in the same assay as above. Conditions: shRNA.
In the case of ATTTGTTTCAGGTTCTTCCAGG, the sensor-assay potency score (higher = more potent) is reported as -0.776. TTTACTTGAGGCAACAACTGAA gave a sensor-assay potency score (higher = more potent) of 0.108. In the case of TTACTTGAGGCAACAACTGAAG, the sensor-assay potency score (higher = more potent) is reported as -0.863. TTCAATGGTGCTGAACCGCAGT was tested, and the sensor-assay potency score (higher = more potent) was -0.122. For TTGCTGTTCCGGACTATTCCGG, the sensor-assay potency score (higher = more potent) was -0.701. TGAAACATCAGAATACTTCTTA gave a sensor-assay potency score (higher = more potent) of 1.15. TATAATTTAATTCAGCAGGAAA showed a sensor-assay potency score (higher = more potent) of -1.3. With TTGGAGGGAAAACACACACTAA the sensor-assay potency score (higher = more potent) was -1.27. TTCTGTTCTTCTTGCCAGCTAC showed a sensor-assay potency score (higher = more potent) of -0.723. TACTGAAGTAGTTAGGATCGTT was tested, and the sensor-assay potency score (higher = more potent) was 0.332. Sequence TGTAGTTGGCAAGCAGACCTGA has a sensor-assay potency score (higher = more potent) of -0.0597. TTTTGAAACAGCTTTCCACTTC gave a sensor-assay potency score (higher = more potent) of 0.164.

Each sequence was assayed against INPP5F in the same assay as above. Conditions: shRNA.
Sequence TTCGTTTATAGCGCATTCCTGC has a sensor-assay potency score (higher = more potent) of -0.611. In the case of TTGCTTGGTGATCTGCAGCATC, the sensor-assay potency score (higher = more potent) is reported as -0.92. TTAGTGTCTGAACATTCTCAAA was tested, and the sensor-assay potency score (higher = more potent) was -1.6. In the case of TTCTTTGTATCTGTAGTGCAGT, the sensor-assay potency score (higher = more potent) is reported as -0.359. In the case of TTACTTTATCAACTTCATCATC, the sensor-assay potency score (higher = more potent) is reported as -1.34. For TTCACTTCTGTCCAGCCGCGGT, the sensor-assay potency score (higher = more potent) was -1.35. Work on TACCAAGTTAATAATAACCTGT yielded a sensor-assay potency score (higher = more potent) of -0.241. In the case of TAGACTTAGTCGTTGATACTGG, the sensor-assay potency score (higher = more potent) is reported as -0.136. For TTCCTTTTCACTTCTGTCCAGC, the sensor-assay potency score (higher = more potent) was -0.59.
